In ChEMBL document CHEMBL4513216, “Probing the Open Global Health Chemical Diversity Library for Multistage-Active Starting Points for Next-Generation Antimalarials” (ACS Infect Dis, 2020):
Out of some 68,000 compounds screened, about 2,700 (4%) showed an effect of 50% or more. For the sample, strong results were picked, then their nearest neighbours and some compounds at random.

system: Plasmodium berghei; assay: Screen against P. berghei liver stage (PbLuc), transformed with Luciferase, at 2uM; assay type: functional, HepG2; conditions: tested at 2 uM

Compound | INHIBITION
Cc1cn2c(=O)c(-c3ccnc(N(C)C4CCCCC4)n3)cnc2s1 | -35.83%
COC(=O)C(CCSC)NC(=O)Cc1c(C)nn(-c2ccccc2)c1C (stereo not drawn) | -60.22%
CCOCc1nnc(NCc2cccnc2)o1 | 54.29%
CCn1nc(C)c2nc(C(C)C)nc(NCc3ccccn3)c21 | -11.34%
Cc1ccc(C2CSCCN2CCS(C)(=O)=O)cc1 (stereo not drawn) | 38.67%
O=C(CC1CC1)N1Cc2nccn2CC(COc2cccnc2)C1 (stereo not drawn) | 23.97%
CN(C)Cc1nc2c(o1)CN(S(=O)(=O)c1cccs1)C2 | -0.45%
CCCc1nc(C(=O)NCCN2CCC(c3ccccc3C)C2)cs1 (stereo not drawn) | 6.88%
Cc1ccc2c(c1)c(CNC(=O)C1CCN(CC(N)=O)CC1)nn2C | 58.53%
Cc1ccc(OCCCNC(=O)NC(C)c2nncn2C)cc1 (stereo not drawn) | -10.5%
Cc1noc(C)c1CN1C[C@@H](OCc2ccccn2)[C@H]2OCCC[C@H]21 | -44.88%
Cn1cnc2c1CCN(Cc1cccc(C(=O)N3CCCCC3)c1)C2 | 5.91%
O=C(O)c1csc(NCCc2ccccc2)n1 | 55.05%
CCS(=O)(=O)c1ccc2oc([C@H]3CCN(CC4CCCCC4)C3)nc2c1 | 44.13%
CC(C)c1nc(C2CCCN2C(=O)c2cnc[nH]2)no1 (stereo not drawn) | -66%
CC(=O)N1CCC(Cc2ccc(-c3ccnn3C)nc2)CC1 | 35.19%
CC(C)C(=O)N1CC[C@H]2N(C)CC[C@@]2(C(=O)Nc2ccccc2)CC1 | 17.69%
CN(C)Cc1nn(C)c2c1CCN(C(=O)CC1CC1)C2 | -1.31%
CC(=O)N1CCC(c2cccc(-c3cccc(C(=O)O)c3)n2)CC1 | 23.7%
c1cncc(CN2Cc3nccn3CC(Cn3cccn3)C2)c1 (stereo not drawn) | -9.53%
CCc1nnc2n1CCN(Cc1cc(Cl)c3c(c1)OCCCO3)C2 | -3.57%
COc1coc(CN2CCCC(CCc3ccc(F)cc3)C2)cc1=O (stereo not drawn) | 30.44%
COc1cccc(Nc2nc(-c3ccncc3)nc3c2CNCC3)c1 | 12.6%
COC(=O)[C@H]1C[C@@H](O)CCN1S(=O)(=O)c1cc(Cl)ccc1OC | 55.18%
Cc1ccc(CN(C(=O)NCC(c2cccs2)N(C)C)C2CC2)o1 (stereo not drawn) | -38.2%
CC(C)c1ccc(S(=O)(=O)N2CCCC3(CCCN3S(C)(=O)=O)C2)cc1 (stereo not drawn) | 42.62%
c1cnc(N2CCN(CCn3ccnc3-c3ccncc3)CC2)nc1 | 36.79%

Compound | INHIBITION
O=C1NCC(C(=O)Nc2ncc(Cc3ccccc3)s2)N1 (stereo not drawn) | 53.98%
O=C(c1ccoc1)N1CCOCC2(CCN(Cc3cccs3)C2)C1 (stereo not drawn) | 3.11%
O=C(NCC1CC1)C1CN(C(=O)c2ccncc2)CC12CCOCC2 (stereo not drawn) | -12.21%
CN(CC(N)=O)Cc1ccc(F)cc1Cl | -6.61%
CCc1ccccc1OCC(=O)N1CCOCC1c1ncon1 (stereo not drawn) | 53.58%
Cc1cc(O)n(-c2ccccc2Cl)c(=O)c1C#N | 3.1%
CN(Cc1noc2c1CCCC2)C(=O)C1CCOc2ccccc2C1 (stereo not drawn) | 8.89%
Cn1cc(CN2CC3(CCN(C(=O)c4cscn4)C3)C2)cn1 | -9.1%
Cc1ccc(C(C(=O)N(C)CCc2cn[nH]c2)N(C)C)cc1 (stereo not drawn) | 69.67%
Cc1csc(CNC(=O)NCC(O)c2ccc(F)cc2F)n1 (stereo not drawn) | -41.67%
Cc1nc(CN2C[C@H]3C[C@H](C(=O)NCC4CC4)N(C)[C@H]3C2)cs1 | 55.66%
O=S(=O)(N1CCCCC1)N1CCC(Oc2cnccn2)CC1 | 41.98%
Cc1nccc([C@@H]2C[C@@H]3CCN(S(C)(=O)=O)C[C@H]3O2)n1 | 26.65%
CN(Cc1ccc(F)cc1)C(=O)NCc1nnc2n1CCCCC2 | -43.41%
CN(C)c1cc2c(nn1)CCN(C(=O)C1Cc3ccccc3S1)C2 (stereo not drawn) | 65.77%
CCOc1nnc(CN2CCC(c3nc4ccccc4[nH]3)CC2)s1 | 28.42%
Cc1cc(NC(=O)Cn2cc(C#N)c(=O)c3cc(Br)ccc32)no1 | 3.43%
Cc1cc(CN2CCN(C(=O)CCc3ccco3)CC2)on1 | 19.91%
Cc1cc(NC(=O)c2ccc(-n3ncc(C#N)c3N)cc2)n(C)n1 | -28.98%
CS(=O)(=O)N1CCN(c2cc(-n3cccc3)ncn2)CC1 | 19.08%
CC(=O)N1CCC(CCNC(C)Cc2ccc(F)cc2)CC1 (stereo not drawn) | 63.1%
CCc1nc(N)nc(N2CCCC3(CCOCC3)C2)c1C | 39.57%
CCOc1cccc2c1OCC(C(=O)NS(=O)(=O)c1ccc(Cl)cc1)=C2 | 30.91%
COc1ccccc1CC(=O)N1CCC(NCc2c[nH]nc2C)CC1 | -14.17%
Cc1ncsc1C(=O)NC1CCN(Cc2ccc(C(N)=O)cc2)CC1 | -2.82%
Cn1ccnc1C1c2nc[nH]c2CCN1Cc1cccnc1 (stereo not drawn) | -7.68%
